# Measured values as given in PubChem BioAssay.
# Active and inactive are the calls of the source.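 Rule for the calls, unless noted: active = compounds that lower viability of the colon cancer cells in the luminescence readout, with no numeric limit stated; inactive = the rest.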
# Assays:
# [1] = Wnt pathway potentiators raising nuclear beta-catenin – imaging, WNT3A-conditioned medium, mouse C2C12, NPC library, primary screen (AID 1117326; in the data active = nuclear beta-catenin stimulation mostly above about 4.2%, no sharp cut-off; inactive = mostly below about 10%; note: reference of the scale not given here); conditions: stronger effect = higher value
# [2] = stimulators of insulin release from INS-1E, primary screen, cell-based, 5 mM glucose, NPC library (AID 1117329;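 active = compound raises insulin release from rat beta cells at 5 mM glucose, no numeric limit stated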; note: reference of the scale not given here); conditions: rat INS-1E insulin secretion, at 10 µM, stronger effect = higher value
# [3] = growth inhibition of GSK3B-pretreated HCT116 cells – cell-based, CellTiter-Glo, 0.2 to 20 µM (AID 1117336;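 active = compounds lowering colon cancer cell viability after pretreatment blocking the GSK3B kinase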); conditions: HCT116 viability after GSK3B inhibitor, at 20 µM, stronger effect = higher value
# [4] = inhibition of endothelial tube formation, primary screen, imaging, VEGF stimulated, CD31 staining, tube area, NPC library (AID 1117340;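 active = compound that reduces growth-factor-driven endothelial tube area in a mixed cell culture, no cutoff stated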); conditions: VEGF-stimulated ADSC/ECFC co-culture, at 10 µM, stronger effect = higher value
# [5] = GLP1 release stimulators, primary, NCI-H716, NPC library (AID 1117341;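 active = compound raises GLP1 secretion from the human gut endocrine cells, with no numeric limit stated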; note: reference of the scale not given here); conditions: NCI-H716 cells, at 10 µM, stronger effect = higher value
# [6] = HCT116 colon cancer cell growth inhibition, primary screen, CellTiter-Glo luminescence, NPC library (AID 1117342;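 active = compounds that lower survival of HCT116 colon cancer cells in the luminescence readout, no numeric limit stated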); conditions: at 20 µM (top of the series)
# [7] = reduced SW480 viability measured with CellTiter-Glo, NPC library, primary (AID 1117343); conditions: CellTiter-Glo luminescence; at 20 µM (top of the series)
# [8] = NPC library primary testing for decreased DLD-1 cell viability via CellTiter-Glo (AID 1117346;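 active = compounds that lower survival of DLD-1 colon cancer cells in the luminescence readout, no cutoff given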); conditions: DLD-1 viability, CellTiter-Glo luminescence; at 20 µM (top of the series)
Compound,nuclear beta-catenin stimulation ([1]; at 10 µM),"nuclear beta-catenin stimulation ([1]; stimulation, at 2 µM) [%]",insulin secretion stimulation [2],viability decrease [3],tube area decrease [4],GLP1 secretion stimulation [5],inhibition of viability [6],viability decrease (inhibition) [7],viability decrease (inhibition) [8]
CCN(CC)N(O)N=O,-1.2% (inactive),0.7,-0.3% (inactive),2.3% (inactive),-3.9% (inactive),-1.7% (inactive),-0.1% (inactive),-1.2% (inactive),-7.7% (inactive)
CN1CCC(N(Cc2ccccc2)c2ccccc2)CC1,0.1% (inactive),-3,14.1% (inactive),24.8% (inactive),-0.1% (inactive),14.3% (inactive),41.7% (inactive),48.7% (inactive),23.2% (inactive)
CC(C)=CC1C(C(=O)OCN2C(=O)C3=C(CCCC3)C2=O)C1(C)C (configuration not stated),2.5% (inactive),0.7,-1.8% (inactive),34.8% (inactive),16% (inactive),-0.5% (inactive),38.2% (inactive),63% (active),5% (inactive)
C[C@]12C=CC(=O)C=C1CC[C@@H]1[C@@H]2CC[C@@]2(C)[C@H]1CC[C@]2(C)O,6.6% (inactive),2.4,1.5% (inactive),38.6% (inactive),31.2% (inactive),4% (inactive),29.9% (inactive),75.7% (active),17.9% (inactive)
CN1CCc2cc(Cl)c(O)cc2[C@H]2c3ccccc3CC[C@@H]21,1.9% (inactive),2.3,20.2% (active),16.1% (inactive),24.1% (inactive),5.5% (inactive),28.5% (inactive),46.5% (inactive),21.2% (inactive)
Cc1ccc2c(c1)C1CN(C)CCC1N2 (configuration not stated),-0.3% (inactive),0.7,-0.9% (inactive),1.05% (inactive),-17.5% (inactive),6.1% (inactive),5.2% (inactive),22.4% (inactive),0.7% (inactive)
CC(C)NC(C)C,14.9% (inactive),5.2,4.3% (inactive),-0.3% (inactive),-6.3% (inactive),-0.1% (inactive),1.1% (inactive),2.1% (inactive),0.4% (inactive)
CC(C)C(Br)C(=O)NC(N)=O (configuration not stated),0.6% (inactive),1,-0.4% (inactive),-0.05% (inactive),1.7% (inactive),-0.8% (inactive),-3% (inactive),4.9% (inactive),1% (inactive)
